# Inconclusive results are not listed. Entries that show only a call come without a potency. Calls of active or inactive are those of the source. The call rests on the fitted dose curve; in most records, active means well fitted cell-killing curve with a large enough effect; inconclusive means small, poorly fitted or top-dose-only effect, or effect the other way; inactive means no such curve, though single readings can be large or run the other way.
# Assays:
# [1] = Viability qHTS for spleen associated tyrosine kinase inhibitor (SYKi) naive MV4-11 cells (AID 1963823); further: nearly all actives have a fitted effect of over 40% in size
# Summary of the method: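 Read-out: CellTiter-Glo luminescence. Exposure: 72 hr, 37 C, 5% CO2, 95% humidity. Cells: MV4-11 without SYK inhibitor history, 500/well, qHTS format.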
# [2] = Viability qHTS for spleen associated tyrosine kinase inhibitor (SYKi) drug resistant MV4-11 cells (AID 1963824); further: nearly all actives have a fitted effect of over 35% in size
# Summary of the method: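 SYK-inhibitor-resistant MV4-11 AML cells were seeded at 500 per well onto compound and cultured 72 hours (37 °C, 5% CO2). CellTiter-Glo was then added, and after 10 min at room temperature, luminescence gave viability.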
# Potency means the concentration at half of the fitted maximal effect.
SMILES,Potency [1],Potency [2]
Cc1cccc(N(C)C(=S)Oc2ccc3c(c2)C2CCC3C2)c1 (centres undefined),inactive,inactive
CC1(C)CC[C@]2(C(=O)O)CC[C@]3(C)C(=CCC4[C@@]5(C)CC[C@H](O[C@@H]6O[C@H](C(=O)O)[C@@H](O)[C@H](O)[C@H]6O)C(C)(CO)C5CC[C@]43C)C2C1 (some centres undefined),inactive,inactive
CCCCOc1ccc(CC/C=C2\SC(=O)N(CCN)C2=O)cc1,5.17 µM (active),2.91 µM (active)
CC(/C=C/C1(O)C(C)CC(O)CC1(C)C)OC1OC(CO)C(O)C(O)C1O (centres undefined),inactive,inactive
O=C1OC(/C=C/c2ccccc2)=NC/1=C\c1cccnc1,inactive,inactive
Cc1nc(CNc2ncnc3ccc(-c4ccc5c(c4)OCO5)cc23)cs1,14.6 µM (active),23.1 µM (active)
CNC(=O)c1ccc2c(c1)CCO[C@H]2CCN1CCN(c2ccc(C(N)=O)cc2)CC1,inactive,inactive
COC(=O)C1=CO[C@@H](O[C@@H]2O[C@H](CO)[C@@H](O)[C@H](O)[C@H]2O)[C@@H]2C(CO)=CC[C@H]12,inactive,inactive
CC1CCC2C(C)(C)CC(C)(CO)C2(O)C1C(=O)O (centres undefined),inactive,inactive
CC[C@@H]1C(=O)O[C@]23C=C[C@@H]4C(C(=O)OC)=CO[C@H](O[C@@H]12)[C@@H]43,3.66 µM (active),5.17 µM (active)
COc1cc(O)c2c(c1)C1=CC(O)C(O)CC1(C)OC2=O (centres undefined),inactive,inactive
CNc1nc(-c2ccc3c(N)n[nH]c3c2)cc(N2C[C@@H](C(=O)NC3CCCCC3)CC[C@H]2C)n1,5.25 µM (active),5.9 µM (active)

# Source: PubChem BioAssay (NCATS)
